# A number with no mark means an inactive call. How the calls were made is not given here.
# Assay: PLAP enzyme activity inhibition – biochemical, colorimetric, counter-screen, dose response (AID 779)
# Conditions: colorimetric OD read-out
row,Compound,IC50 [µM]
1,CCn1c(SCc2nc(-c3ccccc3)no2)nnc1-c1cccs1,> 50
2,Cc1ccc(S(=O)(=O)/C(C#N)=C/c2c(N3CCOCC3)nc3ccccn3c2=O)cc1,> 50
3,Oc1c(N=Nc2ccccn2)ccc2ccccc12,> 50
4,COc1ccc(N2Cc3cccc(C(=O)O)c3C2=O)cc1,> 50
5,CCCN1C(=O)/C(=C/C=C2\N(CC)c3ccccc3C2(C)C)SC1=S,> 50
6,Nc1ccc(Br)c2c1C(=O)c1ccccc1C2=O,> 50
7,CN(C)c1ccc(/C=C/C(=O)c2cccc(Br)c2)cc1,> 50
8,CC1(C)CCCN(C(=O)c2coc(=O)c(Br)c2)C1,> 50
9,CCn1c2ccc(Cl)cc2c2nc3ccccc3nc21,> 50
10,Cc1nc(C)c(C(=O)Nc2nc3c(C)cccc3s2)o1,> 50
11,Cc1ccc2cc(C=C(C#N)C#N)c(N3CCCCC3)nc2c1,> 50
12,CC(C(=O)O)N1C(=O)/C(=C/C=C/c2ccco2)SC1=S (configuration not stated),> 50
13,Cc1c(NC(=O)CCN2C(=O)c3ccccc3C2=O)c(=O)n(-c2ccccc2)n1C,> 50
14,O=C(c1ccc2c(=O)n(Cc3ccc4c(c3)OCO4)c(=S)[nH]c2c1)N1CCCCC1,> 50
15,CC(C)(C)C(=O)c1sc2nc(-c3cccs3)cc(C(F)(F)F)c2c1N,> 50
16,Cc1cc2ccccc2n1CCNC(=O)c1ccccc1,> 50
17,CCOC(=O)C1=C(C)N=c2s/c(=C/c3ccco3)c(=O)n2C1c1cccc(OC)c1 (configuration not stated),> 50
